Screening data from PubChem BioAssay.
Compounds with a hit are over-represented: about 1% of the library has one in this group of screens.
RXFP1 agonist = qHTS Assay for Agonists of the Relaxin Receptor RXFP1; Relaxin receptor 1 (Homo sapiens), Q9HBX9; HEK293T-RXFP1 cAMP TR-FRET, 30 min; response scale: percent of porcine relaxin response, buffer zero; Potency, µM (highest dose often 57.5 µM), for the others: top-dose activation, most hits filed as activators; 370,000 tested, 0.3% active; AID 2676, 2010; active = well fitted activation curve with a large enough effect; inconclusive = small, poorly fitted or top-dose-only effect; also: potency is read from the fitted curve at half-maximal effect; % is scaled to controls: 0 for no effect and ±100 for the full control effect; nearly all actives have a fitted effect of over 60% in size
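HEK293 cells stably expressing RXFP1, treated 30 min at 37C with compounds plus PDE4 inhibitor Ro 20174; cAMP measured by HTRF TR-FRET. Normalized to buffer and 29 nM porcine relaxin; EC50 by Hill fit.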
TSHR antag = Antagonists of the Thyroid Stimulating Hormone Receptor: HTS campaign; Thyrotropin receptor (Homo sapiens), P16473; TSHR-expressing cells, TSH-stimulated cAMP HTRF, 2 h; hits give low values; activity change, negative = inhibition, % at 11.5 µM; 330,000 tested, 0.2% active; AID 504810, 2011;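 active = activity change below a set negative limit, meaning inhibition stronger than a set level, cut at about -70% in these data; inconclusive = activity change between two set negative limits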; also: % is scaled to controls: 0 for no effect and ±100 for the full control effect
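Competitive HTRF cAMP read-out (cryptate anti-cAMP antibody, cAMP-d2; 30 min, room temperature) in freshly harvested TSHR cells. Compounds added before TSH at EC80 (4nM final), followed by 2 hours' incubation at 37 deg C.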
gsp antagonist = qHTS for Antagonists of gsp, the Etiologic Mutation Responsible for Fibrous Dysplasia/McCune-Albright Syndrome: qHTS | gsp-mutant cells, cAMP HTRF, 30 min | Potency, µM (titrated, usually from 76.9 µM), for inactives: at the top dose activity change, negative = inhibition, most hits filed as inhibitors | 340,000 tested, 0.4% active | AID 624288, 2012; calls by dose curve; cell line not stated here;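 also: intracellular cAMP measured with PDE inhibitor Ro 20-1724 present during compound exposure; potency is read from the fitted curve at half-maximal effect; % is scaled to controls: 0 for no effect and ±100 for the full control effect; nearly all actives have a fitted effect of over 65% in size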
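Measurement of cellular cAMP by homogeneous time-resolved fluorescence following a 30 min compound exposure at 37C. The PDE inhibitor […] was present throughout; the assay buffer was DPBS with 0.05% BSA and 0.005% Tween 20.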
gsp agonist = qHTS for Agonist of gsp, the Etiologic Mutation Responsible for Fibrous Dysplasia/McCune-Albright Syndrome: qHTS. Potency, µM (top dose mostly 76.9 µM), inactives show at the highest dose activation (cAMP increase), most hits filed as activators. gsp mutant cells, cAMP HTRF, 30 min. 340,000 tested, 0.13% active; active = well fitted activation curve with a large enough effect; inconclusive = small, poorly fitted or top-dose-only effect, or another doubt; inactive = no such curve, though single readings can be large or run the other way; cell line not stated here;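 also: phosphodiesterase inhibitor Ro 20-1724 added with compounds to block cAMP breakdown; potency is read from the fitted curve at half-maximal effect; nearly all actives have a fitted effect of over 60% in size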
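Cells stably selected in G418 were plated at 2000/well, grown 16-24 hr, then given compounds in DMSO with the PDE inhibitor […] (300 uM solution added) for 30 min at 37C; cAMP was read by HTRF.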
RXFP1 antagonist = qHTS Assay for Antagonists of the Relaxin Receptor RXFP1 | AID 1259400, 2018 | HEK293-RXFP1, relaxin-stimulated cAMP HTRF, 30 min; hits give low values | 350,000 tested, 0.59% active | Relaxin receptor 1 (Homo sapiens), Q9HBX9 | activity change, negative = inhibition, % at 57.5 µM;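 active = activity change of -60% or lower, but not beyond a set lower limit; inconclusive = change between -60% and -40%, or beyond the set limit; inactive = change above -40%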; also: % is scaled to controls: 0 for no effect and ±100 for the full control effect
* hit, by the source's call; ? = inconclusive; · = no result shown; ! = a repeat was not active; [ ] = remark or other dose.

SMILES | RXFP1 agonist | TSHR antag | gsp antagonist | gsp agonist | RXFP1 antagonist
COc1ccc(CCNc2ncnc3c2oc2ccccc23)cc1OC | 0% | -80* | ? | ? | -36
COc1ccc(C(=O)NCC(=O)Nc2ccc(F)cc2)cc1OC | -1% | 4 | 6% | 13% | 5
CN(C)S(=O)(=O)c1ccc(Cl)c(NC(=O)CN2CCN(Cc3ccc4c(c3)OCO4)CC2)c1 | 3% | -9 | 11µM* | 10% | 0
COCCNC(=O)C1CCCN(S(=O)(=O)c2ccc3c(ccn3C)c2)C1 (stereo not given) | 2% | · | · | · | 6
C=CCn1c(=O)[nH]c2cc(C(=O)N3CCN(c4cccc(Cl)c4)CC3)ccc2c1=O | 0% | -10 | 32µM* | -42% | -6
COCCNC(=O)c1cnn2c(C(F)(F)F)cc(-c3ccc(C)cc3)nc12 | -1% | 4 | 35µM* | -78% | -12
Cc1nn(S(=O)(=O)c2ccc(C(C)C)cc2)c(C)c1S(=O)(=O)N1CCCCC1 | 2% | · | · | · | ·
N#Cc1nc(COc2ccccc2)oc1NCCN1CCOCC1 | 1% | -9 | -7% | -6%[15.4 µM] | -18
COc1ccc(C(=O)/C=C2/C(=O)Nc3ccccc32)c(OC)c1 | 6% | -13 | 4% | 5%[15.4 µM] | -86*
COc1ccc(N2CC(NS(=O)(=O)c3cccs3)CC2=O)cc1 (stereo not given) | 2% | 4 | -2% | 9%[15.4 µM] | -2
CCCCCCCCCCCCCCCCCCOC[C@H](COP(=O)([O-])OCC[N+](C)(C)C)OC | · | -81* | · | · | ·
Cc1ccc(/C=C2\SC(=S)N(CCC(=O)NNC(=O)c3ccncc3)C2=O)cc1 | -4% | 30 | 40µM* | -8%[15.4 µM] | -5
CCc1ccc2oc(=O)cc(CN3CCN(c4ccc(F)cc4)CC3)c2c1 | 4% | -18 | -12%[15.4 µM] | 1% | -15
CCCCNc1cnn(-c2ccccc2)c(=O)c1Cl | 4% | 10 | 8% | -1%[15.4 µM] | -2
COC(=O)c1c(NC(=O)c2cc(=O)c3cc(C)cc(C)c3o2)sc2c1CCC2 | -3% | · | · | · | -8
COc1cc(NS(=O)(=O)c2ccc(C)cc2C)cc(OC)c1OC | 2% | -87* | 35µM* | ? | 9
COc1cc2cc(CN(CCCN3CCOCC3)Cc3nnnn3Cc3ccccc3)c(=O)[nH]c2cc1OC | 2% | 18 | 8.9µM* | 4%[15.4 µM] | -5
CCN(CC)CCN(C(=O)c1ccc(C(=O)OC)cc1)c1nc2ccc(Cl)cc2s1 | 1% | · | · | · | -7
COc1ccc(OCCNC(=O)C(Cc2c[nH]c3ccccc23)NC(C)=O)cc1 (stereo not given) | -3% | -8 | 4% | 10µM* | 7
CCN(CC)CCN(C(=O)c1ccc([N+](=O)[O-])cc1)c1nc2c(OC)cccc2s1 | 7% | 7 | 3% | 13µM* | 0
Cc1nc(NCCc2cnc[nH]2)c2oc3ccccc3c2n1 | 2% | -6 | 5% | -45% | -8
COc1cc(OC)c(NC(=O)Cn2cnc3sc(C)c(S(=O)(=O)N4CCOCC4)c3c2=O)cc1Cl | 5% | -97* | 9% | -16% | -16
Cc1ccc(C)c(N2CCN(C(=O)c3cc4c(=O)n(Cc5ccco5)ccc4nc3C)CC2)c1 | 0% | · | · | · | 4
C=CCOc1ccc(C2C(C(=O)c3ccco3)=C(O)C(=O)N2c2nnc(C)s2)cc1 (stereo not given) | 14µM* | 25 | -10% | 45%[15.4 µM] | -6
CCCCCCSc1cccc(-c2nc3ccc(Cl)cn3c2NCCCC)c1 | · | · | 9% | 23% | ·
CC1(C)COCN1S(=O)(=O)c1ccc(C(=O)Nc2nnc(-c3ccc(Cl)s3)o2)cc1 | 0% | -14 | 32µM* | -1% | -12
Cc1cc(C)c2sc(N(CCCN(C)C)C(=O)c3ccc(S(=O)(=O)N(C)C4CCCCC4)cc3)nc2c1 | 0% | 7 | 11% | -2%[15.4 µM] | -84*
COc1ccc(-c2cc3nc(C4CCN(C(=O)OC(C)(C)C)CC4)c(C(=O)Nc4cc(Cl)cc(Cl)c4)cn3n2)cc1 | 8% | · | · | · | -11
